Results published in PubChem BioAssay (NCI).
This is part of a sample that, as a whole, favours compounds with a hit. Of some 83,000 tested, about 20% had one in any assay.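 Single-concentration screen, 48 h exposure, 96-well plates. Endpoint: percent growth. Below 10 = active.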 Active and inactive are the calls of the source.

System: MDA-MB-468 breast
Experiment: NCI-60 one-dose screen, 48 h (100 = growth as untreated, 0 = no growth, -100 = all killed)
Settings: 10 µM unless noted

SMILES	growth
O=C1/C=C/[C@@H](O)[C@@H]2C[C@@H](O)C[C@H]2/C=C/CCC[C@@H](O)CCO1	-17% (active)
O=C(O)Cc1cccc2ccccc12	121% (inactive)
CCCN1CN2C(=O)N3CN(CCC)CN4C(=S)N(C1)C2C34 (stereo not given)	107% (inactive)
COc1ccc2c(c1)OC(N)=C(C#N)C2c1cc(OC)c(OC)c(OC)c1 (stereo not given)	-20.9% (active)
Oc1ccc(CSc2nnc(-c3ccc(Cl)cc3)n2-c2ccccc2)c2cccnc12	14.5% (inactive)
CCOC1=C(Cl)C(=O)C(OCC)=C(Cl)C1=O	103% (inactive)
CCn1cc(-c2cc(-c3ccc(Cl)cc3)nc(N)n2)c(-c2ccc(Br)cc2)n1	72.7% (inactive)
COc1ccc2c(c1)c(-c1nc(-c3ccc4ccccc4c3)cs1)cn2C	10.4% (inactive)
CS(=O)(=O)Nc1ccc(-c2nn(-c3ccc(S(C)(=O)=O)cc3)cc2/C=C/C(=O)c2ccc(NC(=O)CO[N+](=O)[O-])cc2)cc1	95% (inactive)
COCCc1ccc(OCC(O)CNC(C)C)cc1 (stereo not given)	113% (inactive)
CN1CCN(CCOc2ccc(-c3cnc4c(-c5ccccc5F)cnn4c3)cc2)CC1	45.6% (inactive)
Nc1ncc(-c2ccc3ncnc(Nc4cncc(Cl)c4)c3c2)cn1	7.6% (active)
Brc1cccc(-c2cc(-c3ccc4c(c3)OCCO4)[nH]n2)c1	2.79% [25 µM] (active)
CCOC(=O)C(=O)Cc1cccnn1	102% (inactive)
O=C(Nc1ccc(N2CCOCC2)cc1)Nc1ccc2c(ccn2C(=O)c2cccc(F)c2)c1	27.5% (inactive)
CN1CCN(CCCNc2nccc(-c3c(-c4ccc(F)c(O)c4)nc4sccn34)n2)S1(=O)=O	92.9% (inactive)
Cc1cc(NS(=O)(=O)c2ccc(NC(=O)COc3ccc(-c4cc5ccccc5[nH]4)cc3)cc2)no1	-0.467% (active)
COc1cc2c(cc1OC)C1CCN3C(=O)CCC3N1CC2 (stereo not given)	107% (inactive)
Nc1n[nH]c2ccc([C@@H]3Nc4ccc5[nH]ncc5c4[C@H]4[C@H]5CCC(C5)[C@H]43)cc12	28.1% (inactive)
COc1cccc(/C=N/NC(=O)c2cnn3c2NC(c2ccccc2)C3)c1Oc1ccccc1 (stereo not given)	47.3% (inactive)

SMILES	growth
CCNc1nnnn1CC	101% (inactive)
CN(CCCCCl)P(=O)(OCc1ccc([N+](=O)[O-])o1)C(F)(F)c1ccc(CC(=O)NC[C@@H](O)/C=C\[C@@H](O)[C@H](CO)Cc2ccccc2)cc1 (stereo not given in full)	55% (inactive)
Cc1ccc(-c2c3c(N)nc(-c4cccnc4)nc3nc3c2c(C)nn3-c2ccccc2)cc1	74.6% (inactive)
C[C@@H]1CC[C@@]2(OC1)O[C@H]1C[C@H]3[C@@H]4CC=C5C[C@@H](O[C@@H]6O[C@H](CO)[C@@H](O[C@@H]7O[C@@H](CO)[C@H](O)[C@H]7O)[C@H](O)[C@H]6O[C@@H]6O[C@@H](C)[C@H](O)[C@@H](O)[C@H]6O)CC[C@]5(C)[C@H]4CC[C@]3(C)[C@H]1[C@@H]2C	-40.3% (active)
N#CC1=C(N)Oc2c(sc3c(F)cccc23)C1c1ccc(Cl)cc1 (stereo not given)	-42.2% (active)
COc1c2c(cc3c1C(=O)N[C@@H]1[C@@H](O)[C@@H](O)[C@H](O)C[C@@H]31)OCCO2	93.1% (inactive)
NCC(=O)CCC(=O)O	100% (inactive)
CCC(C)CC(N)O (stereo not given)	94.1% (inactive)
Cc1cc[n+](CCCC[n+]2ccc(C)cc2)cc1	99% (inactive)
O=S(=O)(Nc1ccc(NS(=O)(=O)c2ccccc2)c(Cl)c1)c1ccccc1	116% (inactive)
Cc1[nH]c(/C=C/C(=O)c2ccc(C(F)(F)F)c(F)c2)c(C)c1C(=O)NCC(C)C	93.6% (inactive)
C=C1C(=O)O[C@H]2[C@H]1CC/C(Cn1cc(CNCCc3c[nH]c4ccc(Cl)cc34)nn1)=C\CC[C@@]1(C)O[C@@H]21	19.6% (inactive)
CCOc1ccccc1/C=N/Nc1nc2ccccc2o1	28.1% (inactive)
CCCc1n(Cc2ccc3ccccc3c2)cc[n+]1Cc1ccc2ccccc2c1	-45.4% (active)
O=C(Nc1ccc(Nc2ccncc2)cc1)c1ccc(C(=O)Nc2ccc(Nc3ccncc3)cc2)cc1	2.69% (active)
CCN(CC)CCO/N=C1\CC(c2ccc(OC)c(OC)c2)Oc2ccccc21 (stereo not given)	80.1% (inactive)
O=C(Nc1c2ccccc2nc2ccccc12)c1ccccc1CN1C(=O)c2ccccc2C1=O	0.8% (active)
CCN1C(=O)N(CC)C2Nn3c(s/c(=C4\C(=O)N(CCC(C)C)c5ccccc54)c3=O)=NC21 (stereo not given)	11.6% (inactive)
O=C1CCN2C(=O)Nc3ccccc3C2C1 (stereo not given)	109% (inactive)
COc1ccc(Cn2cc(C(=O)N=Nc3c(O)[nH]c4c(C)cccc34)nn2)cc1	89.2% (inactive)
